The values that follow come from PubChem BioAssay (EPA / NIEHS).

Results filed as inconclusive are left out. Calls of active or inactive are those of the source. How the source made its calls, unless noted: active means hit-call score of the fitted dose curve at least 0.9, where 1 is the maximum; inactive means score below 0.9.

Assay [1] is described as follows: ATG_NRF2_ARE_CIS: Attagene CIS-FACTORIAL HepG2 Assay for human Nuclear Factor Erythroid 2 Related Factor 2 (NFR2) response to Antioxidant Response Elements (ARE) (AID 2282992).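 On AC50: reporter mRNA level measured by RT-PCR and capillary electrophoresis fluorescence.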 The conditions noted are these: HepG2 Attagene ARE/NRF2 reporter, transcription factor activity; actives raise or lower the signal. In a few lines: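 Fluorescence intensity of reporter-specific cDNA fragments, separated by capillary electrophoresis, reflects mRNA induction in transfected HepG2 cells at 24 h. Activity is fitted bidirectionally, DMSO serving as baseline.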

Assay [2] is described as follows: ATG_Oct_MLP_CIS: Attagene CIS-FACTORIAL HepG2 Assay for human Octamer-Binding Transcription Factor (Oct) (AID 2282993). The settings on record: HepG2 Attagene cis-factorial Oct reporter, mRNA; actives raise or lower the signal. In a few lines: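 Transient MRTU transfection of HepG2 → 24 h compound treatment → RNA isolation, reverse transcription, PCR → 6-FAM primer extension, HpaI digest → capillary electrophoresis. Activity fitted both directions against DMSO.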

The target in assay [3] is Cellular tumor antigen p53 (Homo sapiens) (UniProt P04637). Briefly: ATG_p53_CIS: Attagene CIS-FACTORIAL HepG2 Assay for human p53 Transcription Factor (AID 2282994). The settings on record: HepG2 p53 cis-element reporter, Attagene mRNA; actives raise or lower the signal. In short, it runs like this: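 Transiently transfected HepG2 (multiple cis reporter transcription units); exposure 24 h; reporter RNA via RT-PCR, 6-FAM extension, 2 h HpaI digest at 37 C, CE detection; DMSO baseline.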
Sequence of Cellular tumor antigen p53 (Homo sapiens) (P04637 whole entry, looked up): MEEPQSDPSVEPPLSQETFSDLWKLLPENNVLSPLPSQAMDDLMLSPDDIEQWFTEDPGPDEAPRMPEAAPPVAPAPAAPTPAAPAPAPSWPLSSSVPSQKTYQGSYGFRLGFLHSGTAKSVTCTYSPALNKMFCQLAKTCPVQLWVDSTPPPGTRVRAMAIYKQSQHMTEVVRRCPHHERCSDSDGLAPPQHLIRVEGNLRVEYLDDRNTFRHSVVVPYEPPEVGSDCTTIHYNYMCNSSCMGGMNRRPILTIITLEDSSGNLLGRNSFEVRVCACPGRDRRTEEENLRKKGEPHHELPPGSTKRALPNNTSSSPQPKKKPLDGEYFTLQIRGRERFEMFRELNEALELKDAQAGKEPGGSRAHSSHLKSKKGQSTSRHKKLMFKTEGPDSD

The nature of assay [4]: BSK_3C_TissueFactor: BioMAP Diversity Plus: 3C Assay for Tissue Factor Biomarker Activity (AID 2282997). The conditions noted are these: BioMAP 3C HUVEC, tissue factor biomarker readout; actives raise or lower the signal. In a few lines:
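Cells used were primary human umbilical vein endothelial cells. They were dosed with chemical, and after 24 h Tissue Factor was quantified by ELISA. Curves were fitted bidirectionally with DMSO as baseline.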

A short description of assay [5]: BSK_3C_uPAR: BioMAP Diversity Plus: 3C Assay for Urokinase-type plasminogen activator receptor (uPAR) Biomarker Activity (AID 2282998). The conditions noted are these: BioMAP 3C HUVEC, uPAR biomarker ELISA; actives raise or lower the signal. In a few lines:
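ELISA readout of uPAR on human vascular endothelium (umbilical vein primary cells), taken 24 h after chemical dosing. Increases and decreases are both fitted relative to DMSO vehicle.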
(In general: An ELISA detects its analyte on a solid surface through an enzyme-linked reagent.)

Assay [6] is described as follows: BSK_3C_VCAM1: BioMAP Diversity Plus: 3C Assay for Vascular cell adhesion molecule 1 (VCAM1) Biomarker Activity (AID 2282999). The conditions noted are these: BioMAP 3C HUVEC, VCAM1 ELISA, cytokine-stimulated; actives raise or lower the signal. In short, it runs like this: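 Activity fitted in both directions relative to DMSO, with ELISA measurement of the surface marker on primary HUVEC (3C) at 24 h post-treatment; parallel SRB staining (0.1% SRB, TCA-fixed, 560 nm) flagged overt cytotoxicity.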

Assay [7] can be described thus: BSK_4H_Eotaxin3: BioMAP Diversity Plus: 4H Assay for Eotaxin 3 Biomarker Activity (AID 2283000).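 On outcome: CCL26 protein level quantified by ELISA in parallel with SRB cytotoxicity check.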 The conditions noted are these: primary human endothelial cells (HUVEC); actives raise or lower the signal. In a few lines:
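Endothelial primary cells (human umbilical vein) exposed to compound for 24 h. ELISA detection of Eotaxin-3.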

The target of assay [8] is human Peroxisome Proliferator-activated Receptor alpha (PPARa), PPARA (gene 5465) (UniProt Q07869). Briefly: ATG_PPARa_TRANS: Attagene TRANS-FACTORIAL HepG2 Assay for human Peroxisome Proliferator-activated Receptor alpha (PPARa) (AID 2283001; active means hit-call score of the fitted dose curve at least 0.9, where 1 is the maximum). In a few lines:
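Transfected HepG2 cells treated with test chemical for 24 h. RNA isolated, reverse-transcribed with oligo(dT), PCR-amplified, FAM-labelled and HpaI-digested. Fragments sized by capillary electrophoresis; gain-of-signal fit relative to DMSO.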

Read-out in assay [9]: Intercellular Adhesion Molecule 1 (ICAM1), ICAM1 (gene 3383)
Put plainly: BSK_3C_ICAM1: BioMAP Diversity Plus: 3C Assay for Intercellular Adhesion Molecule 1 (ICAM1) Biomarker Activity (AID 2283003). The conditions noted are these: primary human endothelial cells (HUVEC); actives raise or lower the signal. In short, it runs like this:
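Using DMSO as baseline, bidirectional curve fitting was applied to ICAM-1 ELISA signals from HUVEC in the 3C system, measured 24 h after compound addition.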

For assay [10], the target named is human Retinoic Acid Receptor beta (RARb), RARB (gene 5915) (UniProt P10826). Briefly: ATG_RARb_TRANS: Attagene TRANS-FACTORIAL HepG2 Assay for human Retinoic Acid Receptor beta (AID 2283004; active means hit-call score of the fitted dose curve at least 0.9, where 1 is the maximum). In a few lines:
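HepG2, transient MRTU transfection, NR–Gal4 chimera, 24 h treatment; RT-PCR plus CE fluorescence detection of reporter mRNA; gain of signal vs DMSO.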

Assay [11] can be described thus: BSK_3C_Proliferation: Cell Proliferation Assessment in the BioMAP Diversity Plus: 3C Assay (AID 2283006).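 On AC50: potency may reflect either rise or fall in cell number versus DMSO.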 The conditions noted are these: primary human endothelial cells (HUVEC). In short, it runs like this: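 Measured here: sulforhodamine B (0.1%) staining of TCA-fixed sub-confluent umbilical vein endothelial cultures 48 h post-dosing, absorbance 560 nm. DMSO served as negative control and baseline; both signal gain and loss were modelled.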

The target of assay [12] is Peroxisome proliferator-activated receptor gamma (Homo sapiens) (UniProt P37231). Put plainly: ATG_PPARg_TRANS: Attagene TRANS-FACTORIAL HepG2 Assay for human Peroxisome Proliferator-activated Receptor-gamma (PPARg) (AID 2283007; active means hit-call score of the fitted dose curve at least 0.9, where 1 is the maximum). In short, it runs like this: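 A TRANS-format multiplexed reporter assay measures activity of an exogenous chimeric NR-Gal4 protein in HepG2 cells. After 24 h of chemical exposure, reporter transcripts are amplified, fluorescently labelled and sized by capillary electrophoresis, with gain of signal scored against DMSO.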
Sequence of Peroxisome proliferator-activated receptor gamma (Homo sapiens) (P37231 whole entry, looked up, the tested form may be a part): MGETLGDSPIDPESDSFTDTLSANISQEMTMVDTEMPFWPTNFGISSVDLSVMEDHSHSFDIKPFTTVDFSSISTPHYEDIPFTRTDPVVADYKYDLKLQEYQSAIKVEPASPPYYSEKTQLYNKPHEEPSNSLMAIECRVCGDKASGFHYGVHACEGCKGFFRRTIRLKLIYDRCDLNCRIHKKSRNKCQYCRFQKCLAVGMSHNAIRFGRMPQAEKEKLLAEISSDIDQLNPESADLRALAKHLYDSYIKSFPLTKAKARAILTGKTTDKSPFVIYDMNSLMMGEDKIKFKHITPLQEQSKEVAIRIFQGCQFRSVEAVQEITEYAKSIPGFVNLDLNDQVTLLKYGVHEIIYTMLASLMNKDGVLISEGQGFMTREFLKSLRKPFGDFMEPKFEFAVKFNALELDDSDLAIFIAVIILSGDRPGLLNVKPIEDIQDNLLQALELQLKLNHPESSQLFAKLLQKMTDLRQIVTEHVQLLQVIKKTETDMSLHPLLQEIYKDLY

In assay [13] the target is human Retinoic Acid Receptor gamma (RARg), RARG (gene 5916) (UniProt P13631). Briefly: ATG_RARg_TRANS: Attagene TRANS-FACTORIAL HepG2 Assay for human Retinoic Acid Receptor gamma (RARg) (AID 2283009; active means hit-call score of the fitted dose curve at least 0.9, where 1 is the maximum;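 on AC50: AC50 is for reporter induction above DMSO meaning RARg activation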). In a few lines: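 Gain-of-signal relative to DMSO is reported from fluorescent capillary electrophoresis of RT-PCR reporter products. These came from HepG2 cells expressing transfected RARg-GAL4 chimeras with UAS reporters, harvested 24 h after dosing.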
Sequence of human Retinoic Acid Receptor gamma (RARg), RARG (gene 5916) (P13631 whole entry, looked up, the tested form may be a part): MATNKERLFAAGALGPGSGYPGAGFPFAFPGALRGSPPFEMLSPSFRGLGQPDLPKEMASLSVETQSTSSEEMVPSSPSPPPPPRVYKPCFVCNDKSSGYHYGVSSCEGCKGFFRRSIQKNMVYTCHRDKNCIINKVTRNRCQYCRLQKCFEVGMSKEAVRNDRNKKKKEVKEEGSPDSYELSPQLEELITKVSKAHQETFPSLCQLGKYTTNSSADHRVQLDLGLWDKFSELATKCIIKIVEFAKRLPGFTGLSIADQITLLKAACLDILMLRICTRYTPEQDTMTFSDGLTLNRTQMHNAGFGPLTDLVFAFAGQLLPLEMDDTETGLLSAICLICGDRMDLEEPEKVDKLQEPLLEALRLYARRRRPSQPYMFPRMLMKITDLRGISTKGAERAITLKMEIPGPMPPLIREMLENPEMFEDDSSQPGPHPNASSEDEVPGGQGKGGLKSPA

Assay [14] addresses Retinoic acid receptor RXR-alpha (Homo sapiens) (UniProt P19793). Put plainly: ATG_RXRa_TRANS: Attagene TRANS-FACTORIAL HepG2 Assay for human Retinoid X Receptor alpha (RXRa) (AID 2283012; active means hit-call score of the fitted dose curve at least 0.9, where 1 is the maximum). In short, it runs like this:
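Chimeric NR-GAL4 trans-activation in HepG2, 24 h treatment; reporter transcripts quantified by fluorescence on capillary electrophoresis, analysed for upward change from DMSO.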

Assay [15] addresses human RAR-related Orphan Receptor beta (RORb), RORB (gene 6096) (UniProt Q92753). Briefly: ATG_RORb_TRANS: Attagene TRANS-FACTORIAL HepG2 Assay for human RAR-related Orphan Receptor beta (RORb) (AID 2283010; active means hit-call score of the fitted dose curve at least 0.9, where 1 is the maximum). In a few lines:
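Multiplexed transcription-factor reporter assay: HepG2 cells transiently carrying NR-Gal4/GAL4-UAS constructs, 24 h treatment, mRNA quantified by RT-PCR plus capillary electrophoresis fluorescence; activity scored as induction over DMSO.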

The target of assay [16] is human RAR-related Orphan Receptor gamma (RORg), RORC (gene 6097) (UniProt P51449). Put plainly: ATG_RORg_TRANS: Attagene TRANS-FACTORIAL HepG2 Assay for human RAR-related Orphan Receptor gamma (RORg) (AID 2283011; active means hit-call score of the fitted dose curve at least 0.9, where 1 is the maximum). In short, it runs like this: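 Activity is scored as increase in GAL4-UAS reporter mRNA over DMSO, detected by fluorescent RT-PCR and capillary electrophoresis in HepG2 cells transiently expressing a RORg-Gal4 chimera, 24 h after dosing.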
Sequence of human RAR-related Orphan Receptor gamma (RORg), RORC (gene 6097) (P51449 whole entry, looked up, the tested form may be a part): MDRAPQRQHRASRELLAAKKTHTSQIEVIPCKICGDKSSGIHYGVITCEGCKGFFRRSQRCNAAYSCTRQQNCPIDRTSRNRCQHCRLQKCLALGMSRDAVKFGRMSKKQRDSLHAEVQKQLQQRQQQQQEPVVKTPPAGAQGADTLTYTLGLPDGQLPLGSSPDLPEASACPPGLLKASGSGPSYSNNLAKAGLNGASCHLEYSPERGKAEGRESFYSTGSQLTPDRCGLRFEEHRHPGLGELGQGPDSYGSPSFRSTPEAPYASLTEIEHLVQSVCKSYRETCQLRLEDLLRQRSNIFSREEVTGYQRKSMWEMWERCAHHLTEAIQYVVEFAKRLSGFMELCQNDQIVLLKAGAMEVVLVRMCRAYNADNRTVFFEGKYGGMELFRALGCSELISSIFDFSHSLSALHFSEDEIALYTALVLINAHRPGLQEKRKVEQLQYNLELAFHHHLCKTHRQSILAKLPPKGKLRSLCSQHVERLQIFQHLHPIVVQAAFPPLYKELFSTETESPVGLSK

Assay [17] deals with Retinoic acid receptor alpha (Homo sapiens) (UniProt P10276). Briefly: ATG_RARa_TRANS: Attagene TRANS-FACTORIAL HepG2 Assay for human Retinoic Acid Receptor alpha (RARa) (AID 2283005; active means hit-call score of the fitted dose curve at least 0.9, where 1 is the maximum). In short, it runs like this: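 Reporter transcripts, measured by RT-PCR with fluorescent labeling and capillary electrophoresis after 24 h dosing, reflect activity of an exogenous human RARa–GAL4 fusion in transiently transfected HepG2. Fitted for increase relative to DMSO.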
Sequence of Retinoic acid receptor alpha (Homo sapiens) (P10276 whole entry, looked up, the tested form may be a part): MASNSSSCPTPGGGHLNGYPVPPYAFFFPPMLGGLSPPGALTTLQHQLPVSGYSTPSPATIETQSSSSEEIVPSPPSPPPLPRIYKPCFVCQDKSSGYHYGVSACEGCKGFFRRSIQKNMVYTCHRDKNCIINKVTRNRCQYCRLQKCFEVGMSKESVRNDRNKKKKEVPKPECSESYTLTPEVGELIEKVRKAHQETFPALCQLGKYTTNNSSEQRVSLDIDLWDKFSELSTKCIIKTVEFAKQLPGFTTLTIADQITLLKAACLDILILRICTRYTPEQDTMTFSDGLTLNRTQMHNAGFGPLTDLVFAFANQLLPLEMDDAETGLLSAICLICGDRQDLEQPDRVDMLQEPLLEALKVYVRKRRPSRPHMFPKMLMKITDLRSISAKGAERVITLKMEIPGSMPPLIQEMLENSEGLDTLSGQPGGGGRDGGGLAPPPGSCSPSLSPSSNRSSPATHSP

Assay [18] addresses Nuclear receptor subfamily 1 group I member 2 (Homo sapiens) (UniProt O75469). Put plainly: ATG_PXR_TRANS: Attagene TRANS-FACTORIAL HepG2 Assay for human Pregnane X Receptor (PXR) (AID 2283008; active means hit-call score of the fitted dose curve at least 0.9, where 1 is the maximum). In a few lines: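 Transient HepG2 transfectants carrying multiplexed reporter transcription units; PXR activity read through a Gal4 chimera. 24 h exposure. RT-PCR/CE fluorescence; upward curve fit referenced to DMSO.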

Sequence of human Peroxisome Proliferator-activated Receptor alpha (PPARa), PPARA (gene 5465) (Q07869 whole entry, looked up, the tested form may be a part): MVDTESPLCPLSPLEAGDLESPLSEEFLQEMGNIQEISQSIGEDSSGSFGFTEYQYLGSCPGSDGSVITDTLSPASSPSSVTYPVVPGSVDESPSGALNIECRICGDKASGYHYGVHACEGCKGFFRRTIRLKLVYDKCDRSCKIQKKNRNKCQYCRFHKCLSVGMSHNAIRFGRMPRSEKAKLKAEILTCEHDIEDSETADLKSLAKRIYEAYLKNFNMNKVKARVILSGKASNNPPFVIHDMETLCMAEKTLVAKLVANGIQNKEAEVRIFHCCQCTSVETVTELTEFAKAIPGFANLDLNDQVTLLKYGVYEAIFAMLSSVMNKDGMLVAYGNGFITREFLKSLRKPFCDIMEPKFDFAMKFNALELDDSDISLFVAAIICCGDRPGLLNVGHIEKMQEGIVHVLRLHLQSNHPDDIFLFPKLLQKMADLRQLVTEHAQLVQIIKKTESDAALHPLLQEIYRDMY
Sequence of human RAR-related Orphan Receptor beta (RORb), RORB (gene 6096) (Q92753 whole entry, looked up, the tested form may be a part): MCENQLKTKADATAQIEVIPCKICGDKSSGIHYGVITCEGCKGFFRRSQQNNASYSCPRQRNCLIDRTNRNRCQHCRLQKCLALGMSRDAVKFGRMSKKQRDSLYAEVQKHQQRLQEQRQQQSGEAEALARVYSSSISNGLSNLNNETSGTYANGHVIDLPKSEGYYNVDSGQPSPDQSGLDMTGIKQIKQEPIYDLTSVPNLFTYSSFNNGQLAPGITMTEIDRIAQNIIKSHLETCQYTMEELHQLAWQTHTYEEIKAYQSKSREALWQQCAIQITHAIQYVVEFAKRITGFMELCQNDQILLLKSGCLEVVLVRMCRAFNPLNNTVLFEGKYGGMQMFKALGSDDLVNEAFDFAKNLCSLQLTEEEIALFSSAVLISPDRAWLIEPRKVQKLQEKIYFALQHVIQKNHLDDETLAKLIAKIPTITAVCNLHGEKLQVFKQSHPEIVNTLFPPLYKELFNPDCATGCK
Sequence of Nuclear receptor subfamily 1 group I member 2 (Homo sapiens) (O75469 whole entry, looked up, the tested form may be a part): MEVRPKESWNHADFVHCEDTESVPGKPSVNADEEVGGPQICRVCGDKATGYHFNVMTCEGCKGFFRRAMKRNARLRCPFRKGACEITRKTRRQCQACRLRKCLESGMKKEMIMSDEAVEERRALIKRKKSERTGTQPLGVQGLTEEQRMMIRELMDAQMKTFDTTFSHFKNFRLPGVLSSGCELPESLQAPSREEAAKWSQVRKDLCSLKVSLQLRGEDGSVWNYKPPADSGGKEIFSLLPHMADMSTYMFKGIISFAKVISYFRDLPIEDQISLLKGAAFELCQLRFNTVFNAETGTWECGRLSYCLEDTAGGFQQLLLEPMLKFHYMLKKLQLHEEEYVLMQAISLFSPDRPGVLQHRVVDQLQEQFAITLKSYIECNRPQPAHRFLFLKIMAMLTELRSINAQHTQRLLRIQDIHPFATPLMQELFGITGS
Sequence of human Retinoic Acid Receptor beta (RARb), RARB (gene 5915) (P10826 whole entry, looked up, the tested form may be a part): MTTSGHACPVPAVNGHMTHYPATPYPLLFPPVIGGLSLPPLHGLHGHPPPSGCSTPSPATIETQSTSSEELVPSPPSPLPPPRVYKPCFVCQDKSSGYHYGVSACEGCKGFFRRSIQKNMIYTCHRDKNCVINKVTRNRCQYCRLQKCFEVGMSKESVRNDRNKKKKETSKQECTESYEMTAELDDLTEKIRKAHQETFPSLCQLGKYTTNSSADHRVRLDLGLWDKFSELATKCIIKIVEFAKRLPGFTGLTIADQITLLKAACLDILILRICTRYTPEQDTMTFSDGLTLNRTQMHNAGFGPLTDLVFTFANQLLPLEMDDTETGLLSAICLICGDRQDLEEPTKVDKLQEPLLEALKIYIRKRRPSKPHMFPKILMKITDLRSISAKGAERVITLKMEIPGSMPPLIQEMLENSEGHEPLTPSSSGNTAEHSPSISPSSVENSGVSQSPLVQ
Sequence of Retinoic acid receptor RXR-alpha (Homo sapiens) (P19793 whole entry, looked up, the tested form may be a part): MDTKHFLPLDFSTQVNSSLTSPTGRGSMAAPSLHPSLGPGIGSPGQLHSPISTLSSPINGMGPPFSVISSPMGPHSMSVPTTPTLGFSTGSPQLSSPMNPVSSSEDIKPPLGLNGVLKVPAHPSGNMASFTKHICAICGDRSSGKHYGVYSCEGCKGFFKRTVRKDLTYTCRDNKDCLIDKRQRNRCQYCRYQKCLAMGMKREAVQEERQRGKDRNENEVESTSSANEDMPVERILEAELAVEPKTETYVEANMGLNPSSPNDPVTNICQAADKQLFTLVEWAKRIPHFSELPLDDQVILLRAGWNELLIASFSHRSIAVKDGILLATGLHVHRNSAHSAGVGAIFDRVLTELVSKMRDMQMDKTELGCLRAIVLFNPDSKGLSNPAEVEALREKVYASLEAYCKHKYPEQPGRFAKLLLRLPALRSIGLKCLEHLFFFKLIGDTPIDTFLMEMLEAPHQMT

Turning to `O=C(O)c1cccc(N(Cc2cccnc2)c2ccc(OC(F)F)c(OC(F)F)c2)c1`, the compound was called inactive in [1], in assay [2], in assay [5], in [6], in assay [8] and in [9]. For the same compound, the outcome in assay [10], in [11], in [13] and in assay [14] was inactive. The AC50 (usually the concentration at which the activity in the assay is half-maximal) in assay [3] was 35.7 µM (active); in assay [4] it was 14.7 µM (active); in [7], 12.9 µM (active); in assay [12], 6.66 µM (active).
Consider `CC(C)=CCC/C(C)=C/CO`, for which the outcome in assay [1], in assay [2], in assay [3], in [4], in [5] and in [6] was inactive. The outcome in assay [7], in assay [8], in [9], in assay [10], in assay [11] and in assay [15] was inactive. The outcome in assay [16] and in [14] was inactive. For the same compound, the AC50 in [12] was 63.6 µM (active).
Take `CC(C)(O)c1coc(S(=O)(=O)NC(=O)Nc2c3c(cc4c2CCC4)CCC3)c1`: the outcome in assay [1], in assay [2], in [3], in [4], in [5] and in assay [6] was inactive. In addition, the result in [7], in assay [9], in [11], in [13], in assay [15] and in assay [16] was inactive. Also, the AC50 in assay [12] is 44.9 µM (active).
As to `O=C1CCC(N2C(=O)c3ccccc3C2=O)C(=O)N1` (stereo not given), the compound was classed as inactive in assay [1], in [2], in assay [3], in assay [4], in [5] and in assay [6]. The result in assay [7], in assay [9], in assay [11] and in assay [12] was inactive.
Take `Nc1cccc(N)c1`: the call in [1], in assay [2], in assay [3], in assay [4], in [5] and in assay [6] was inactive. The outcome in assay [7], in assay [9], in assay [10], in [17], in [18] and in assay [13] was inactive. Moreover, the result in [15], in [16] and in [14] was inactive.
For `C1=CCCC=CCCC=CCC1`, the half-maximal activity concentration (AC50) was 159 µM (active) in assay [1], 56.5 µM (active) in assay [18] and 26.9 µM (active) in assay [13]. Further, the outcome in assay [2], in assay [3], in assay [4], in assay [5], in assay [6] and in [7] was inactive. Also, the outcome in assay [9], in [10], in assay [17], in assay [11] and in assay [14] was inactive.
Take `CN(C)c1ccc(Cc2ccc(N(C)C)cc2)cc1`: the concentration at half-maximal activity (AC50) in assay [1] is 78.2 µM (active); in [2] it was 56.7 µM (active); in assay [11] it was 13.4 µM (active); in assay [12], 23.1 µM (active). Besides, the compound was classed as inactive in assay [3], in [4], in assay [5], in assay [6], in assay [7] and in assay [9]. Also, the result in assay [10], in assay [18], in assay [13] and in assay [14] was inactive.
For the compound `CC(=O)OCCC(C)C`, the compound was classed as inactive in assay [1], in [2], in [3], in [4], in [5] and in [6]. Further, the outcome in assay [7], in [8], in assay [9] and in assay [15] was inactive.
